We go through 92 compounds from PubChem BioAssay AID743398 (Broad Institute, 2014).

Hit rate of the full screen: of about 300,000 compounds, about 3,600 (1.2%) were called active. The sample holds actives, similar compounds and a random draw of the others, so the mix is not that of the screen. Rule as the data show it: active = activation above about 30% (passing the limit was not always enough); inconclusive = no clear call, values can overlap the other calls.

A short description of the assay: activation of beta-catenin signaling reporter – cell-based, plate reader, single point, primary screen (AID 743398).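 Also: 0% = neutral control wells and 100% = positive control wells.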 The note with it: Wnt/beta-catenin reporter cell assay, activator, at 9.35 µM, hits give high values.
For the compound `Cn1cccc1C(=O)NNC(=O)COc1ccc(Br)cc1`, the activation was 3.43% (inactive).

Regarding `Cc1cccc2c1N(CC(=O)OC(C)C)C(=O)C2=O`, the activation is -1.39% (inactive).

In the case of `COc1ccccc1C(=O)N1O[C@]23C=C[C@]14C[C@@H](O)CC[C@]4(C)C2CC[C@]1(C)[C@@H]([C@H](C)/C=C/[C@H](C)C(C)C)CC[C@H]13` (some centres not stated), the activation is -2.64% (inactive).

Take `O=C(Nc1ncccc1O)c1ccc(C(=O)c2ccccc2)cc1`: the activation was 21.2% (inactive).

For `COc1ccc(-c2ccc(CN3C(C(C)C)C(=O)N(Cc4cn(CC5CCCCC5)nn4)CCS3(=O)=O)cc2)cn1` (configuration not stated), the activation was -0.388% (inactive).

Turning to `O=C1C(Sc2cccc(F)c2)=C[C@@]2(O)CC[C@@H](O)[C@]1(Sc1cccc(F)c1)[C@H]2O`, the activation is -1.51% (inactive).

Turning to `COc1cccc(C(NC(C)=O)c2nc(-c3cnc4ccccc4c3)cs2)c1` (configuration not stated), the activation was -0.125% (inactive).

Regarding `O=[N+]([O-])c1ccc(Sc2n[nH]c(-c3ccco3)n2)nc1`, the activation is -0.107% (inactive).

With `COc1ccc(Nc2ccc3ccccc3c2)cc1`, the activation was 50.4% (active).

`COc1ccc(CCC(=O)c2ccc(OC)cc2)cc1`: the activation is 5.92% (inactive).

Regarding `CCOC(=O)[C@]12CCCC=C1N(CCC1=CCCCC1)C(=O)[C@H](CC(=O)NCCCOC)C2`, the activation was -3.04% (inactive).

`O=C(Nc1ccc(O)cc1)c1ccc(NC(=O)c2ccco2)cc1`: the activation was 9.09% (inactive).

As for `O=C(NCc1ccc(F)cc1)c1cc(C2CCCCN2C(=O)c2ccccn2)on1` (configuration not stated), the activation is -0.749% (inactive).

As to `CCOc1ccccc1C(=O)N1CCC[C@@H]1C(=O)N1CCC[C@H]1C(=O)NCc1ccccc1`, the activation was 1.73% (inactive).

As for `Cn1nc(N)c2ncc(C(Cl)(Cl)Cl)nc21`, the activation is -2.14% (inactive).

Take `Cn1c(=NC(=O)c2cnccn2)sc2ccccc21`: the activation is 40.5% (active).

Turning to `O=C(Nc1ccc(C(=O)O)c(O)c1)c1ccccc1`, the activation is -0.311% (inactive).

For the compound `COc1cccc(CNc2nc3cc(-c4csc5ccccc45)sc3c(=O)n2C)c1`, the activation was -2.71% (inactive).

Turning to `Cc1ccc(S(=O)(=O)N2CCN(C(=O)Cn3c(=O)cnc4ccccc43)CC2)c(C)c1`, the activation is 68.6% (active).

With `CC1=C(C(=O)N2CCOCC2)CC(CC(=O)NCC2CCCCC2)C(=O)N1Cc1ccc(F)cc1` (configuration not stated), the activation was -1.2% (inactive).

For `CN(C(=O)CN1CCN(c2cc(-c3ccc(OCc4ccccc4)cc3)ncn2)CC1)c1ccccc1`, the activation was -1.53% (inactive).

For the compound `N#CC1=C(N)N(c2ccccc2)C2=C(C(=O)CCC2)C1c1ccccc1` (configuration not stated), the activation is -0.648% (inactive).

In the case of `COc1ccc(-c2ccc3c(n2)CCCN3S(=O)(=O)c2ccc(C)cc2)cc1`, the activation was -3.98% (inactive).

With `CN(C)C(=O)c1ccc(NC(=O)COC(=O)c2cc3c(s2)CCCCC3)cc1`, the activation is 0.414% (inactive).

For `CCc1nc(SCC(=O)NNC(=O)c2ccc(C)cc2)c2ccccc2n1`, the activation is -1.15% (inactive).

For `CCOC(=O)[C@]12CCCC=C1N(CCC1=CCCCC1)C(=O)[C@H](CC(=O)N1CCSCC1)C2`, the activation was -2.19% (inactive).

On to `CC(C)[C@@H](C)/C=C/[C@@H](C)[C@H]1CC[C@@H]2[C@]1(C)CCC1[C@]23C=C[C@]2(C[C@@H](O)CC[C@]12C)N(c1ccc([N+](=O)[O-])cn1)O3` (some centres not stated), for which the activation is -14.5% (inactive).

As to `Cc1nc(NC(=O)c2ccc3c(c2)OCCO3)ccc1Br`, the activation was 48.4% (active).

On to `CCOC(=O)N1CCN(C(=O)COc2ccc3oc4c(c3c2)CCCC4)CC1`, for which the activation is -0.344% (inactive).

Regarding `Cc1cccc(N2O[C@H]3C=CC2CCCC3)n1`, the activation was -7.04% (inactive).

As for `COc1ccc(NC(=O)C(c2ccncc2)n2c(=O)c(-c3cc4ccccc4[nH]3)nc3ccccc32)cc1` (configuration not stated), the activation was 16.9% (inactive).

Turning to `O=C(O)c1ccccc1CSc1nc2ccccc2s1`, the activation is 2.11% (inactive).

Take `CN(Cc1ccc(C(F)(F)F)cc1)C(=O)[C@H]1O[C@@H](n2cnc3c(N)ncnc32)[C@H](O)[C@@H]1O`: the activation was -3.24% (inactive).

In the case of `COC(=O)c1ccc(OC(=O)c2cnccn2)cc1`, the activation is -1.23% (inactive).

For `CCCCCCN1CCN(C2CN(Cc3cn(Cc4ccc(F)cc4)nn3)S(=O)(=O)C2)CC1` (configuration not stated), the activation is -5.62% (inactive).

Take `COC(=O)c1sccc1NC(=O)c1ccc(Cl)cc1`: the activation was -0.421% (inactive).

On to `CCOC(=O)C=Cc1ccc(C(=O)OCC)[nH]1`, for which the activation is -4.57% (inactive).

With `O=C(NNC(=O)c1cc2c(s1)CCCC2)c1ccccc1`, the activation was 27.6% (inactive).

Take `CC1(C)OC(=O)C2=C(CC(CCc3ccccc3)OC2c2ccc(Cl)cc2)O1` (configuration not stated): the activation is -2.32% (inactive).

In the case of `O=C(O)c1cc([N+](=O)[O-])c(Nc2cccc3ccccc23)c([N+](=O)[O-])c1`, the activation is 0.153% (inactive).

Regarding `CSCCC(c1nnnn1Cc1ccccc1)N1CCN(C/C=C/c2ccccc2)CC1` (configuration not stated), the activation was -2.2% (inactive).

For the compound `O=C(NC1CCCCC1)c1cc(C2CC2)on1`, the activation is 24.8% (inactive).

With `O=[N+]([O-])c1ccccc1N/N=C1\CCc2ccccc21`, the activation was 47.7% (active).

`COc1ccc(N=Nc2ccc(O)c(P(=O)(c3ccccc3)c3ccccc3)c2)cc1`: the activation is 1.19% (inactive).

As to `O=C1/C(=C/c2cccs2)CCC1C1CCCC1` (configuration not stated), the activation is 39.6% (active).

For `CSCCNC(=O)c1ccc2nc(Cc3ccccc3F)oc2c1`, the activation is 42.9% (active).

As to `Oc1c(CN2CCCC2)cc(COCc2ccccc2)c2cccnc12`, the activation is 2.52% (inactive).

In the case of `CCC(=O)Nc1sc(C(=O)Nc2ccccc2)c(C)c1C(=O)OC`, the activation is 68.1% (active).

Regarding `COc1ccc(-c2csc(Nc3cccc(C)n3)n2)cc1OC`, the activation is 50% (active).

For `Cc1ccc2nc(-c3ccc(NC(=O)c4cccnc4)cc3)oc2c1`, the activation was 4.47% (inactive).

With `CN(CCc1ccccc1)C(=O)c1cccc(NC(=O)Cc2cccc(NC(=O)C3CCCN(C(=O)C4CCC4)C3)c2)c1` (configuration not stated), the activation is -3.51% (inactive).

Turning to `COC(=O)[C@]1(Cc2ccccc2)NC=C(C(=O)c2ccccc2)[C@@H]1c1cccc(OC)c1`, the activation was 2.93% (inactive).

As to `COc1ccc(C(C)(O)c2nc(-c3cc(F)cc(F)c3)cs2)cc1` (configuration not stated), the activation is -1.38% (inactive).

Consider `Brc1ccc(-c2noc(-c3ccccc3)n2)o1`, for which the activation is 43.9% (active).

Turning to `Cc1nonc1NC(=O)c1oc2ccccc2c1C`, the activation is 8.7% (inactive).

As to `COc1ccc(C2=Nc3ccccc3NC(=O)C2N(C(=O)c2cc3ccccc3[nH]2)c2ccccc2)cc1` (configuration not stated), the activation was 23.9% (inactive).

For the compound `O=C(c1ccco1)N1CCN(C(=O)c2cc(-c3ccccc3F)no2)CC1`, the activation is 1.22% (inactive).

As for `O=C(NCCCn1ccnc1)c1cc(-c2ccccc2)on1`, the activation is 113% (active).

`Cc1[nH]n(C)c(=O)c1C(=O)c1c(-c2c(Cl)cccc2Cl)noc1C`: the activation is 4.17% (inactive).

With `CCOC(=O)N(C)c1c(CC)nc2c(OCc3ccccc3C(=O)OC)cccn12`, the activation is 4.08% (inactive).

Consider `COc1cc2ccccc2cc1C(=O)Nc1ccc(NC(=O)c2cccs2)cc1`, for which the activation is -6.22% (inactive).

In the case of `Clc1ccc(N/N=C/c2cccs2)nn1`, the activation is 3.73% (inactive).

On to `O=C(NC(=O)N1CCSCC1)c1c(Cl)cccc1Cl`, for which the activation was 31.3% (active).

As to `CCN(CC)CCCNC(=O)COc1ccc2oc3c(c2c1)CCCC3`, the activation was -0.131% (inactive).

Regarding `O=C(N/N=C/c1ccco1)c1csc2c1CCCC2`, the activation was 14.7% (inactive).

As to `O=C(CC(CC(=O)c1ccccc1)c1ccco1)c1ccccc1`, the activation was 0.593% (inactive).

In the case of `Cc1cc2c(cc1C)N1C(=O)c3cc4ccccc4cc3NC(=O)C1C(=O)N2` (configuration not stated), the activation was -1.58% (inactive).

With `CCNC(=O)C1(C)CCCN(Cc2noc(-c3ccccc3OC)n2)C1` (configuration not stated), the activation is -3.24% (inactive).

For `Cc1cc(C)nc(Nc2cc([N+](=O)[O-])ccc2C)n1`, the activation is -0.166% (inactive).

On to `O=C(O)c1cc(S(=O)(=O)N(Cc2ccccc2)c2ccccc2)ccc1Cl`, for which the activation is 1.67% (inactive).

As for `CC(NC(=O)Nc1ccc2c(c1)OCO2)c1ccncc1` (configuration not stated), the activation is 9.83% (inactive).

Consider `COc1ccccc1N1CCN(/N=C\C(Br)=C\c2ccccc2)CC1`, for which the activation is 7.85% (inactive).

For the compound `O=C(Nc1ccccc1F)c1ccc2c(c1)OCO2`, the activation is 44% (active).

`COc1ccc(-c2cc3c(c4c2ccn4C)C2CCC3C2)cn1` (configuration not stated): the activation was -0.553% (inactive).

As to `COc1cccc(CC(=O)N2CCN(C(=O)C(=O)c3cccc(C(F)(F)F)c3)CC2)c1`, the activation is -3.95% (inactive).

Turning to `CCCn1c(N)c(C(=O)CSc2nnc(-c3cccnc3)n2-c2ccc(C)cc2C)c(=O)[nH]c1=O`, the activation was -2.6% (inactive).

For `CCN(CC)C(=O)C1=C(C)N(Cc2ccc(F)cc2)C(=O)C(CC(=O)NCc2cccc3ccccc23)C1` (configuration not stated), the activation is -3.01% (inactive).

For `O=C(Cc1ccc(Cl)cc1)c1ccccc1`, the activation was 39.9% (active).

With `Cc1ccc(C(=O)Nc2nc3ccc(Cl)cc3s2)o1`, the activation was 36.2% (active).

For `Cc1ccc(NC(=O)Nc2ccc3oc(C)nc3c2)cc1`, the activation is 53.7% (active).

For the compound `CCOc1ccc(C2C(C#N)=C(N)N(N(C)C)C3=C2C(=O)CCC3)cc1` (configuration not stated), the activation was 6.29% (inactive).

`Cc1cccc(C)c1Cn1c(C)c(C(=O)NCc2cccc(Cl)c2)sc1=O`: the activation is -7.17% (inactive).

Consider `O=C(c1cc(-c2ccccc2O)on1)N1CCCC1`, for which the activation was 57.5% (active).

On to `CC(=O)Nc1ccc(Nc2c3ccccc3nc3ccccc23)cc1`, for which the activation was -1.24% (inactive).

Turning to `CCCC(=O)N1c2ccc(-c3csc(N)n3)cc2CC1C` (configuration not stated), the activation was 56.5% (active).

`Cc1cnc(NC(=O)c2ccccn2)s1`: the activation was 41.6% (active).

With `CCCCCCn1c(=O)n2n(c1=O)C[C@]1(OC(=O)NCc3ccc(OC)c(OC)c3)CN(S(=O)(=O)c3ccc(C)cc3)C[C@]1(O)C2`, the activation is -4.95% (inactive).

Regarding `O=C(Nc1c(Cl)c(C2CC2)nn1-c1ccccc1)C(Cl)(Cl)Cl`, the activation is -2.16% (inactive).

For the compound `CCOC(=O)N1CCC(Nc2c(NCCN3CCN(c4cccc(Cl)c4)CC3)c(=O)c2=O)CC1`, the activation is -0.679% (inactive).

On to `COC(=O)C1=C(C)N(Cc2cccc(C(F)(F)F)c2)C(=NCc2ccccc2)NC1c1ccccc1C(F)(F)F` (configuration not stated), for which the activation was -15.6% (inactive).

In the case of `COc1ccc(Cn2c(=O)oc3ccccc32)cc1`, the activation is 8.74% (inactive).

Regarding `CN(C)C(=O)N1CCN(C(=O)[C@@H](Cc2ccccc2)NC(=O)[C@H]2O[C@@H](n3ccc(N)nc3=O)[C@H](O)[C@@H]2O)CC1`, the activation was -0.987% (inactive).
